Consider 40 compounds from PubChem BioAssay (EPA / NIEHS).

Activity calls are given as the source filed them. Rule for the calls: active = hit-call score of the fitted dose curve at least 0.9, where 1 is the maximum; inactive = score below 0.9.

A short description of this assay: ATG_NRF2_ARE_CIS: Attagene CIS-FACTORIAL HepG2 Assay for human Nuclear Factor Erythroid 2 Related Factor 2 (NFR2) response to Antioxidant Response Elements (ARE) (AID 2282992). As to conditions: HepG2 Attagene ARE/NRF2 reporter, transcription factor activity; actives raise or lower the signal. The procedure: ATG_CIS is a cell-based, multiplexed-readout assay that uses HepG2, a human liver cell line, with measurements taken at 24 hours after chemical dosing in a 24-well plate.ATG_NRF2_ARE_CIS is one of 52 assay component(s) measured or calculated from the ATG_CIS assay. It is designed to make measurements of mRNA induction, a form of inducible reporter, as detected with fluorescence intensity signals by Reverse transcription polymerase chain reaction (RT-PCR) and Capillary electrophoresis technology.Data from the assay component ATG_NRF2_ARE_CIS was analyzed into 1 assay endpoint. This assay endpoint, ATG_NRF2_ARE_CIS, was analyzed with bidirectional fitting relative to DMSO as the negative control and baseline of activity. Using a type of inducible reporter, measures of mRNA for gain or loss-of-signal activity can be used to understand the reporter gene at the transcription factor-level as they relate to the gene NFE2L2. Furthermore, this assay endpoint can be referred to as a primary readout, because this assay has produced multiple assay endpoints where this one serves a reporter gene function. To generalize the intended target to other relatable targets, this assay endpoint is annotated to the dna binding intended target family, where the subfamily is basic leucine zipper.
Human liver HepG2 cells are transiently transfected with multiple reporter transcription units (MRTUs) in 6-well plates using FuGene 6 reagent (Roche; 3 ml FuGene/1 mg DNA). The MRTU constructs are regulated by a cis-regulating element (promoter). […] A major difference between the CIS and TRANS system is that in CIS activities of endogenous TFs are measured, whereas the TRANS assay evaluates changes in activities of exogenous, chimeric NR-Gal4 proteins. […] At the end of 24 hour incubation, total RNA was isolated using TriZol reagent (Invitrogen). The isolated RNA is then reverse-transcribed using oligo(dT) primer and Mo-MLV reverse transcriptase (Invitrogen) with DNAse I (Ambion) treatment for 30 min. The one-tenth of the produced cDNA was amplified by PCR using Taq DNA polymerase (Invitrogen) and two reporter sequence-specific primers. The PCR products were fluorescently labeled by primer extension with 6-arboxyfluorescein (6-FAM) 5'-labeled reporter sequence-specific primer (2 min at 95 C, 20 s at 68 C and 10 min at 72 C) and these products were digested with 5U of HpaI (New England Biolabs) for 2h at 37 C. The fragments were purified using Qiaquick PCR columns (Qiagen), analyzed on an ABI 3130xL genetic analyzer (Applied Biosystems) with peak positions identified by using a set of X-rhodamine (ROX)-labeled MapMarker1000 molecular weight standards (BioVentures). The raw capillary electrophoresis data was processed using Attagraph software (Attagene).
As usually defined, the AC50 is the concentration giving half of the maximal activity seen. Take `Cn1cccc1`: the AC50 was 29.5 µM (active).

With `CCCCCCCCCCCCCC(=O)OC(C)C`, the call was inactive.

For the compound `Nc1ncnc2nc[nH]c12`, the result was inactive.

For `Cc1ccc(S(=O)(=O)N=C=O)cc1`, the compound was classed as inactive.

For `C=CC(=O)OCCCCCCCCCC`, the half-maximal activity concentration (AC50) is 94.5 µM (active).

Regarding `CC(C=O)c1ccccc1` (stereo not given), the compound was classed as inactive.

Turning to `C=C(C)C1CC=C(C)CC1` (stereo not given), the result was inactive.

Turning to `C[N+](C)(C)CCCNS(=O)(=O)C(F)(F)C(F)(F)C(F)(F)C(F)(F)C(F)(F)C(F)(F)C(F)(F)C(F)(F)F`, the compound was classed as inactive.

With `CCCCNC(=S)NCCCC`, the compound was called inactive.

For `Oc1ccc(/C=C/c2cc(O)cc(O)c2)cc1`, the AC50 was 24.6 µM (active).

In the case of `CCOC(=O)/C=C\C(=O)OCC`, the AC50 was 11.4 µM (active).

Take `COC(=O)c1ccccc1C`: the result was inactive.

Turning to `CC(=O)CCC=C(C)C`, the compound was classed as inactive.

Consider `CC(=O)OCCc1ccccc1`, for which the compound was classed as inactive.

With `CC1(C)[C@@H]2CC[C@@]1(C)C(=O)C2`, the compound was called inactive.

As for `CC(C)[N+](C)(CCOC(=O)C1c2ccccc2Oc2ccccc21)C(C)C`, the call was inactive.

Regarding `CCCCCC(=O)OCC`, the compound was called inactive.

`Cc1ccc2c(c1)CCCN2`: the outcome was inactive.

Take `CCC(C)N` (stereo not given): the outcome was inactive.

Turning to `C=CCCCCCCCCC=O`, the compound was called inactive.

Regarding `NC(=O)Nc1ccccc1`, the result was inactive.

For the compound `[Cl][Sc]([Cl])[Cl]`, the call was inactive.

For the compound `O=C1CCCCCCCCCCC1`, the result was inactive.

Turning to `C=CC(=O)OCCCCCCOC(=O)C=C`, the AC50 is 6.61 µM (active).

On to `Oc1ccccc1Cc1ccccc1O`, for which the AC50 was 40.7 µM (active).

On to `O=C(OCCc1ccccc1)c1ccccc1`, for which the outcome was inactive.

`CCOc1ccc(NC(N)=O)cc1`: the compound was classed as inactive.

As for `CC(=O)OCC=C(C)C`, the call was inactive.

As for `Cc1cc(=O)[nH]c(=O)[nH]1`, the compound was classed as inactive.

Take `CC(C)c1ccc2ncccc2c1`: the AC50 is 64.6 µM (active).

Turning to `CC1OC(=O)C(C)OC1=O` (stereo not given), the call was inactive.

In the case of `CCCCC/C=C\C/C=C\CCCCCCCC(=O)O`, the AC50 was 51.6 µM (active).

With `CCCCCCCCCC[N+](C)(CCCCCCCCCC)CCC[Si](OC)(OC)OC`, the AC50 is 16 µM (active).

For the compound `CC1=C(O)C(=O)C(C)O1` (stereo not given), the compound was classed as inactive.

For the compound `O=c1c(O)c(-c2ccc(O)cc2O)oc2cc(O)cc(O)c12`, the compound was called inactive.

Take `CC(=O)CC(=O)Nc1ccccc1C`: the outcome was inactive.

For the compound `CCOC(=O)OC(=O)OCC`, the outcome was inactive.

On to `CCCCCCCCCCCC(C)=O`, for which the AC50 was 75.2 µM (active).

For the compound `CC1CCC(C(C)(C)S)C(=O)C1` (stereo not given), the call was inactive.

As to `Oc1ccc(-c2ccccc2)c(Cl)c1`, the AC50 was 22.7 µM (active).
